Measured values as given in PubChem BioAssay (Tox21).
Several values for one entry are separate records, joined by “and”; a condition that tells them apart may be missing. Equal entries are not always repeated. Unmarked numbers belong to inactive results. A call without a number means that no potency is given here. Activity calls are given as the source filed them. Unless noted, calls come from the whole dose curve; as a rule, active = well fitted curve in the direction sought with a large enough effect in the repeat runs; inconclusive = weak or mixed curves; inactive = no such curve, though single readings can be large; an effect the other way counts as inactive or inconclusive.

Key:
[1] = qHTS assay to identify small molecule antagonists of the glucocorticoid receptor (GR) signaling pathway - cell viability counter screen (AID 720693); note: nearly all actives have a fitted effect of over 55% in size
[2] = qHTS assay for identifying genotoxic compounds that show differential cytotoxicity against isogenic chicken DT40 cell lines with known DNA damage response pathways - wild type cell line (AID 743012); note: nearly all actives have a fitted effect of over 60% in size; note: potency is the fitted concentration of half-maximal effect
Outline: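 CellTiter-Glo luminescence readout of viability in wild type DT40 cells after 40 h compound exposure at 37 C/5% CO2; 300 cells/well; reagent incubated 30 min at room temperature before reading.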

[3] = qHTS assay for identifying genotoxic compounds that show differential cytotoxicity against isogenic chicken DT40 cell lines with known DNA damage response pathways - Rev3 mutant cell line (AID 743014); note: nearly all actives have a fitted effect of over 55% in size; note: potency is the fitted concentration of half-maximal effect
[4] = qHTS assay for identifying genotoxic compounds that show differential cytotoxicity against isogenic chicken DT40 cell lines with known DNA damage response pathways - Rad54/Ku70 mutant cell line (AID 743015); note: nearly all actives have a fitted effect of over 60% in size; note: potency is the fitted concentration of half-maximal effect
[5] = qHTS assay to identify small molecule antagonists of the androgen receptor (AR) signaling pathway - cell viability counter screen (AID 743033; note: nearly all actives have a fitted effect of over 45% in size; note: potency is the fitted concentration of half-maximal effect)
[6] = qHTS assay to identify small molecule antagonists of the thyroid receptor (TR) signaling pathway (AID 743065); note: nearly all actives have a fitted effect of over 55% in size; note: potency is the fitted concentration of half-maximal effect
Outline: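 Antagonism measured as loss of luciferase signal in GH3 cells stably carrying a TRE-luciferase reporter, co-treated with compound and T3 (1 nM final) for 23.5 h at 37 C. Viability was read in the same well by CellTiter-Fluor.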

[7] = qHTS assay to identify small molecule antagonists of the estrogen receptor alpha (ER-alpha) signaling pathway using the BG1 cell line - cell viability counter screen (AID 743081);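 note: compound given together with 17beta-estradiol as the ER stimulus; nearly all actives have a fitted effect of over 45% in size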
Aromatase (Homo sapiens) = Aromatase (Homo sapiens) (UniProt P11511); experiment: qHTS assay to identify aromatase inhibitors (AID 743083); note: nearly all actives have a fitted effect of over 55% in size; note: potency is the fitted concentration of half-maximal effect
[8] = qHTS assay to identify small molecule antagonists of the androgen receptor (AR) signaling pathway using the MDA cell line - cell viability counter screen (AID 743041; note: nearly all actives have a fitted effect of over 45% in size)
Outline: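 Using the breast carcinoma line MDA-kb2 AR-luc, test chemicals were co-incubated with R1881 for 16 h; CellTiter-Fluor reagent, added at 15.5 h, provided a fluorescence measure of live cells.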

[9] = qHTS assay to identify small molecule antagonists of the thyroid receptor (TR) signaling pathway - cell viability counter screen (AID 743064); note: nearly all actives have a fitted effect of over 50% in size
Outline: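 In-well cytotoxicity read by CellTiter-Fluor (30 min, 37 C) following 23.5 h exposure of GH3 cells bearing a TRE-luciferase sensor. Compounds were added alongside 1 nM (final) T3 to drive TR transactivation.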

[10] = qHTS assay to identify small molecule antagonists of the estrogen receptor alpha (ER-alpha) signaling pathway - cell viability counter screen (AID 743074; calls by dose curve; note: nearly all actives have a fitted effect of over 45% in size)
[11] = biological target: Estrogen receptor (Homo sapiens) (UniProt P03372); experiment: qHTS assay to identify small molecule agonists of the estrogen receptor alpha (ER-alpha) signaling pathway (AID 743075; calls by dose curve)
[12] = tested on: thyroid hormone receptor (rat, GH3 cells); experiment: qHTS assay to identify small molecule agonists of the thyroid receptor (TR) signaling pathway (AID 743066; calls by dose curve)
[13] = qHTS assay to identify small molecule antagonists of the estrogen receptor alpha (ER-alpha) signaling pathway using the BG1 cell line (AID 743080; calls by dose curve; note: nearly all actives have a fitted effect of over 25% in size; note: potency is the fitted concentration of half-maximal effect)
Outline: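 Antagonist mode: compounds in DMSO were pinned onto BG1-Luc-4E2 cells alongside 17beta-estradiol agonist, incubated 21.5 h, and ERE-driven luciferase measured with ONE-Glo. Cytotoxicity was multiplexed using CellTiter-Fluor fluorescence.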

[14] = biological target: Androgen receptor (Homo sapiens) (UniProt P10275); experiment: qHTS assay to identify small molecule antagonists of the androgen receptor (AR) signaling pathway (AID 743035; active = well fitted inhibition curve with a large enough effect in the signal ratio in the repeat runs, not every such curve was filed as active; inconclusive = weak or mixed curves, or effect the other way; inactive = no such curve, though single readings can be large or run the other way; the % refers to the signal ratio; note: potency is the fitted concentration of half-maximal effect)
Outline: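 AR-bla HEK293 reporter cells; 4 h settle at 37C/5% CO2; compound + R1881 agonist, 16 h at 37C; LiveBLAzer B/G FRET substrate 2 h RT; fluorescence intensity read. qHTS format.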

[15] = biological target: Androgen receptor (Homo sapiens) (UniProt P10275); experiment: qHTS assay to identify small molecule agonists of the androgen receptor (AR) signaling pathway (AID 743036; active = well fitted activation curve with a large enough effect in the signal ratio in the repeat runs, with a control signal flat, not every such curve was filed as active; inconclusive = weak or mixed curves, or effect the other way; inactive = no such curve, though single readings can be large or run the other way; the % refers to the signal ratio)
Outline: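 Activation was read as beta-lactamase FRET signal from LiveBLAzer B/G substrate, added for 2 h at room temperature. Before that, GeneBLAzer AR-UAS-bla GripTite (HEK293) cells had 16 h compound exposure at 37C.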

[16] = biological target: Androgen receptor (Homo sapiens) (UniProt P10275); experiment: qHTS assay to identify small molecule agonists of the androgen receptor (AR) signaling pathway using the MDA cell line (AID 743040; note: nearly all actives have a fitted effect of over 20% in size)
Outline: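 Stable MMTV-luciferase reporter in MDA-kb2 cells; note the promoter carries GR as well as AR response elements. 16 h compound treatment, 37C, 0% CO2; ONE-Glo luminescence endpoint.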

[17] = biological target: Androgen receptor (Homo sapiens) (UniProt P10275); experiment: qHTS assay to identify small molecule antagonists of the androgen receptor (AR) signaling pathway using the MDA cell line (AID 743042; note: nearly all actives have a fitted effect of over 55% in size; note: potency is the fitted concentration of half-maximal effect)
Outline: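 Antagonist mode: compounds plus R1881 agonist added to MDA-kb2 AR-luc cells, incubated 16 h at 37C. Luciferase reporter luminescence quantified, with multiplexed CellTiter-Fluor readout for cell viability.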

[18] = biological target: Estrogen receptor (Homo sapiens) (UniProt P03372); experiment: qHTS assay to identify small molecule antagonists of the estrogen receptor alpha (ER-alpha) signaling pathway (AID 743069; active = well fitted curve in the direction sought with a large enough effect in the signal ratio in the repeat runs, not every such curve was filed as active; inconclusive = weak or mixed curves, or effect the other way; inactive = no such curve, though single readings can be large or run the other way; the % refers to the signal ratio; note: potency is the fitted concentration of half-maximal effect)
Outline: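 Fluorescence intensity from a beta-lactamase FRET substrate served as the read-out. Cells: HEK293 with stably integrated ER-alpha-UAS-bla reporter. Agonist 17beta-estradiol was co-added with compounds; incubation 18 hr at 37C, substrate 2 hr at room temperature.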

[19] = biological target: Estrogen receptor (Homo sapiens) (UniProt P03372); experiment: qHTS assay to identify small molecule agonists of the estrogen receptor alpha (ER-alpha) signaling pathway using the BG1 cell line (AID 743079); conditions: BG1Luc4E2 cells, ERE-luciferase agonist, 22 h; activation: at 70.3 µM (top of the series); note: nearly all actives have a fitted effect of over 20% in size

Estrogen receptor (Homo sapiens), sequence (P03372 whole entry, looked up): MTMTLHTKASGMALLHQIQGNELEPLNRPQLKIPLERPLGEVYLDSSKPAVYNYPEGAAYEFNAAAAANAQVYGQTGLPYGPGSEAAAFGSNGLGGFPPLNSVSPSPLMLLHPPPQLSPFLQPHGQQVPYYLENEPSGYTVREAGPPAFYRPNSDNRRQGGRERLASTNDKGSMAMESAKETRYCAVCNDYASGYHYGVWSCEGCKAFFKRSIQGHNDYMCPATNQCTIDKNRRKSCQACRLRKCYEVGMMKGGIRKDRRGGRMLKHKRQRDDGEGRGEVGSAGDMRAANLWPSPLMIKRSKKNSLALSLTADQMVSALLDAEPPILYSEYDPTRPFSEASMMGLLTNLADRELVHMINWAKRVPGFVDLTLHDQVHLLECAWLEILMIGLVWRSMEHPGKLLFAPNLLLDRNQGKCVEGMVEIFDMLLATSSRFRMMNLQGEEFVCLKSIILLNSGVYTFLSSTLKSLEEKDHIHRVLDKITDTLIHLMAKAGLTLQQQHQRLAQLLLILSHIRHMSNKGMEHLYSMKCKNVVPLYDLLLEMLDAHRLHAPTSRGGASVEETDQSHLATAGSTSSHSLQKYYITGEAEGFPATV
Aromatase (Homo sapiens), sequence (P11511 whole entry, looked up): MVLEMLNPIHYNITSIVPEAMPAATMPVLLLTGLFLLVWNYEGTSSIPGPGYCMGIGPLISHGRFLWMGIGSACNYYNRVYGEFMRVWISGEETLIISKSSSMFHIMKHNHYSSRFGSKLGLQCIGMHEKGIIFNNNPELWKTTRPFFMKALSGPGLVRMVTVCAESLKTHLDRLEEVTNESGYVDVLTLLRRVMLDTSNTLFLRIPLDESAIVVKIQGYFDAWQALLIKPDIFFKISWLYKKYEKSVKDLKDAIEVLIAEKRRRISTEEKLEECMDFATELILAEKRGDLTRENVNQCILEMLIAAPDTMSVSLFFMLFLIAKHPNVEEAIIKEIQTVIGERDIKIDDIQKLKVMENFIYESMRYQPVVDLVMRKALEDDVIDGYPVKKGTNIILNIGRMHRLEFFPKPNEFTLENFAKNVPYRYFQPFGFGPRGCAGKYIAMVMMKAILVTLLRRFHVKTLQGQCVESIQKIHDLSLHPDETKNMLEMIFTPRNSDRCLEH
Androgen receptor (Homo sapiens), sequence (P10275 whole entry, looked up): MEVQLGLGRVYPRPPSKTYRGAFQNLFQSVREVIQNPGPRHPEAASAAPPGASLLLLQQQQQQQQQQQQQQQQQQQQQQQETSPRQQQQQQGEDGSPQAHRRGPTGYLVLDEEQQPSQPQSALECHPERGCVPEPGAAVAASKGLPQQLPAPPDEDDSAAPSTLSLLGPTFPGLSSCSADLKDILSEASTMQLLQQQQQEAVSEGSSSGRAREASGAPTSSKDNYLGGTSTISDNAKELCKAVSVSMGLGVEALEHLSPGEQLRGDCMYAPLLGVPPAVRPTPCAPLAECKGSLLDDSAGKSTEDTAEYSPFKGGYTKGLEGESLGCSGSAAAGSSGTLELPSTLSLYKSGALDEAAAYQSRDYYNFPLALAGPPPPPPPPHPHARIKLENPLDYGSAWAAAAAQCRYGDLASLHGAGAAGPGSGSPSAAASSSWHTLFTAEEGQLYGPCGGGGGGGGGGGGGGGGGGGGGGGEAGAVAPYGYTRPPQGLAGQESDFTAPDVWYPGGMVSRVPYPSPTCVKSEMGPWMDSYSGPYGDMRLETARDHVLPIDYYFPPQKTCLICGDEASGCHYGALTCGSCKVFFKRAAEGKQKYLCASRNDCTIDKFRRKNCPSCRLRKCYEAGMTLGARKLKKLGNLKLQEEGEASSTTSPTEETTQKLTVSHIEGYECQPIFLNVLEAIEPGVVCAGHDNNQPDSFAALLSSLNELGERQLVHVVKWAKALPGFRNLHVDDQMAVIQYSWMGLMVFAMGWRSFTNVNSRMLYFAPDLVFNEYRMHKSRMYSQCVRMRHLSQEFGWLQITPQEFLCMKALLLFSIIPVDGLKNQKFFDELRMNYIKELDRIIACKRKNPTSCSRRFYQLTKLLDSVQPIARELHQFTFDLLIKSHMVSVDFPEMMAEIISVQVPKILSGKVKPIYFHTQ

Row | SMILES | Potency [1] | Potency [2] | Potency [3] | Potency [4] | Potency [5] | Potency [6] | Potency [7] | Potency (Aromatase (Homo sapiens)) | Potency [8] | Potency [9] | Potency [10] | Potency [11] | Potency [12] | Potency [13] | Potency [14] | outcome [15] | outcome [16] | Potency [17] | Potency [18] | Potency [19]
1 | FC(F)C(F)(F)OCC(Cn1cncn1)c1ccc(Cl)cc1Cl (configuration not stated) | inactive | 3.05 µM (active) | 4.83 µM (active) | 7.65 µM (active) | 54.6 µM (active) | 60.8 µM (active) | inactive | 7.65 µM (active) |  |  |  |  |  |  |  |  |  |  |  | 
2 | CCOP(=O)(Sc1ccccc1)Sc1ccccc1 | inactive | 24.3 µM (active) | inactive | inactive | inactive |  | inactive |  | inactive | inactive | inactive | inactive |  |  |  |  |  |  |  | 
3 | [Cl-].[Cl-].[Cl-].[Yb+3] | inactive | inactive | inactive | inactive | inactive | inactive | inactive | inactive | inactive |  | inactive |  | inactive |  |  |  |  |  |  | 
4 | CC1(C)[C@H](/C=C2\CCSC2=O)[C@@H]1C(=O)OCc1coc(Cc2ccccc2)c1 | inactive | 6.86 µM (active) | 5.45 µM (active) | 10.9 µM (active) | inactive | 43.3 µM (active) | inactive | inactive | inactive |  | inactive | inactive | inactive | 68.6 µM (active) |  |  |  |  |  | 
5 | O=C(Nc1ccc(F)cc1F)c1cccnc1Oc1cccc(C(F)(F)F)c1 | inactive | inactive | inactive | inactive | inactive | inactive | inactive | inactive |  | inactive | inactive |  | inactive |  |  |  |  |  |  | 
6 | COP(=O)(OC)O/C(=C\Cl)c1cc(Cl)c(Cl)cc1Cl | inactive | 17.2 µM (active) | 30.6 µM (active) | 17.2 µM (active) |  | 27.3 µM (active) | inactive | 30.6 µM (active) | inactive |  |  |  | inactive | 68.6 µM (active) | 21.9 µM (active) | inactive | inactive | 54.5 µM (active) | 24.5 µM [inconclusive] (active) | 
7 | CC1(C)C(C=C(Cl)Cl)C1C(=O)OC(C#N)c1ccc(F)c(Oc2ccccc2)c1 (configuration not stated) | inactive | inactive | inactive |  | inactive |  | inactive |  | inactive | inactive | inactive | inactive | inactive | inactive |  |  |  |  | inactive | inactive
8 | COC(=O)/C=C(\C)OP(=O)(OC)OC | inactive | inactive | 24.3 µM (active) | inactive | inactive | inactive | inactive |  | inactive |  | inactive |  | inactive | inactive |  |  |  |  | inactive | 
9 | O=[N+]([O-])[O-].[Tl+] | inactive | 1.55 µM (active) |  | 1.09 µM (active) |  |  | inactive | 69.1 µM (active) | inactive |  | inactive |  |  |  |  |  |  |  |  | 
10 | CC(C)=CC1C(C(=O)OC(C#N)c2cccc(Oc3ccccc3)c2)C1(C)C (configuration not stated) | inactive |  | inactive | inactive | inactive |  | inactive | inactive | inactive | inactive |  |  | inactive |  | inactive | inactive | inactive | inactive |  | 
11 | CC(C)C(Nc1ccc(C(F)(F)F)cc1Cl)C(=O)OC(C#N)c1cccc(Oc2ccccc2)c1 (configuration not stated) | inactive |  | inactive | inactive | inactive | inactive | inactive | inactive | inactive | inactive | inactive |  | inactive | inactive |  |  |  |  | inactive | inactive
12 | ClCBr | inactive | inactive |  | inactive | inactive | inactive | inactive | inactive | inactive | inactive | inactive | inactive | inactive | inactive |  |  |  |  | inactive | 
13 | C[N+]1(C)[C@@H]2CC[C@H]1CC(OC(=O)C(CO)c1ccccc1)C2 (some centres not stated) | inactive |  | inactive | inactive | inactive |  | inactive | inactive | inactive | inactive | inactive |  | inactive | inactive |  |  |  |  |  | 
14 | [O-][Cl+3]([O-])([O-])O | inactive | inactive |  | inactive | inactive |  | inactive | inactive |  | inactive | inactive |  |  |  |  |  |  |  |  | 
15 | O=[N+]([O-])c1ccc(Cl)c(Cl)c1Cl | inactive | inactive |  | inactive | inactive | inactive | inactive | inactive | inactive | inactive | inactive |  | inactive | inactive |  |  |  |  | inactive | inactive
16 | ClC1=C(Cl)[C@]2(Cl)[C@@H]3[C@H]4C[C@H]([C@@H]5O[C@H]45)[C@@H]3[C@@]1(Cl)C2(Cl)Cl | inactive | 29.8 µM (active) and 27.3 µM (active) |  | 17.2 µM (active) | inactive |  | inactive | inactive | inactive |  | inactive | inactive | inactive | inactive |  |  |  |  | inactive | inactive
